Hits are enriched below; roughly 32% of the tested compounds scored in any of these assays.
PostGolgi yeast: growth inhibition of a yeast mutant, post-Golgi transport screen; AID 739; post-Golgi transport phenotypic cell assay; inhibition, % at 10 µM; 98,000 tested, 0.9% active;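 also: yeast cells grown in 1536-well plates; yeast grown about 18 h at 30C before absorbance read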
PostGolgi ctrl: inhibits growth of the yeast control strain. efflux-deficient yeast background strain, growth absorbance A615, 16 h. inhibition, % at 10 µM. 98,000 tested, 5% active. AID 738
CYP2C19 act: increases human CYP2C19 enzyme activity. P33261. recombinant CYP2C19, luciferin-H EGE luminescence; active compounds read high; 0 = fully inhibited enzyme, 1 = untreated enzyme. activation factor at 5 µM. 96,000 tested, under 10 active. AID 1025;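 active = activation factor of at least 2 at 5 µM in the primary screen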;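 also: 0 = wells with 2.5 mM tranylcypromine and 1 = vehicle-only wells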
Target sequence (P33261 whole entry, looked up): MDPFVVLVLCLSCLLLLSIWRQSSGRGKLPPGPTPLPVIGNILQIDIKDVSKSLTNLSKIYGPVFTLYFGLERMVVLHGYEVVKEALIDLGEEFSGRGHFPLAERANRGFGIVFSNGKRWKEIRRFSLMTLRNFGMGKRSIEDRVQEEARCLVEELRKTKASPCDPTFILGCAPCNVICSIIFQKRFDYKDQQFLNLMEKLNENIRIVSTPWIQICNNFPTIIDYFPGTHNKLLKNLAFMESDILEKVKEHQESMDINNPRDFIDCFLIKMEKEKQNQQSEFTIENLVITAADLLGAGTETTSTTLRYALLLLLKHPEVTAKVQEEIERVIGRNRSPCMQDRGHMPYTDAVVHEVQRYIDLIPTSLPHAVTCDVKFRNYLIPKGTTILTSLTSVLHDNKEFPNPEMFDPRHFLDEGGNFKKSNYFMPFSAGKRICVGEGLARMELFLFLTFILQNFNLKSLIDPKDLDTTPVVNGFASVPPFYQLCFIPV
CYP2C9 activ: CYP2C9 (human) activation; 96,000 tested, 1.4% active; P11712; AID 1024; recombinant CYP2C9, luciferin-H conversion, luminescence; active compounds read high; factor 1 = untreated enzyme, 0 = blocked; activation factor at 5 µM;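 active = activation factor of 2 or more for CYP2C9 at a 5 µM dose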;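 also: 0 = sulfaphenazole-blocked wells and 1 = vehicle-only wells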
CYP2C9 inhib: inhibitors of human CYP2C9. 96,000 tested, 20% active. inhibition, % at 5 µM. CYP2C9 Supersomes, luciferin-H conversion, luminescence. P11712;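 active = blocking of liver enzyme CYP2C9 beyond about 50% at 5 µM, limit read from the data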
CYP2C19 inhib: blocks human cytochrome P450 2C19; P33261; CYP2C19 Supersomes, luciferin-H EGE luminescence, 30 min; inhibition, % at 5 µM; 96,000 tested, 21% active; AID 778;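 active = CYP2C19 inhibition above a set limit at 5 µM in the primary screen, cut at about 50% in these data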;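 also: plate controls were negative control wells for no effect and 2.5 mM tranylcypromine positive control for full effect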
An asterisk follows results filed as active; nt = no result shown. Rule as the data show it, unless noted: active = inhibition above about 30%; inactive = the rest.

SMILES	PostGolgi yeast	PostGolgi ctrl	CYP2C19 act	CYP2C9 activ	CYP2C9 inhib	CYP2C19 inhib
CCOC(=O)C(O)(c1cn(C)c2ccccc12)C(F)(F)F (stereo not drawn)	-2	1	0.9	2.6*	-164	9
COc1ccc(CCC(=O)N2CCC3(CC2)OCCO3)cc1	-14	-6	0.2	0.9	6	75*
O=P(O)(O)C12CC3CC(CC(C3)C1)C2	2	-1	0.6	0.4	62*	45
COC(=O)C(O)(c1c(C)[nH]c2ccccc12)C(F)(F)F (stereo not drawn)	-8	3	0.6	1	-2	39
Cc1cc(NC(=O)COC(=O)c2c(C)nn(Cc3ccccc3Cl)c2Cl)no1	-3	22	0.9	1	-1	14
CCCCCCCC(=O)NC(Oc1ccccc1[N+](=O)[O-])C(Cl)(Cl)Cl (stereo not drawn)	5	9	0.7	0.7	28	26
O=c1[nH]c(=O)n(Cc2ccco2)c(O)c1C=NCCCn1ccnc1	10	-8	0.9	0.7	34	6
CCN1CCN(C(=O)COc2ccc3c(c2)C(=O)CC2(CCN(C(C)=O)CC2)O3)CC1	0	5	1	0.9	12	3
O=C1NC(=O)C(CCc2ccncc2)(c2ccccc2)C(=O)N1	30	2	0.4	0.1	93*	55*
C=CCN1C(=O)NC(=O)/C(=C/c2ccc(OC)c(CSc3ccccn3)c2)C1=O	-16	15	0.5	0.8	19	52*
Cc1nnc(SCc2nc3ccccc3c(=O)n2-c2ccccc2Cl)n1N	-1	10	0.9	1	3	13
CC(=NCCC1=CCCCC1)c1c(O)[nH]c(=O)[nH]c1=O	0	10	0.9	0.8	25	11
OC1(CN2CCOCC2)C2CC3CC(C2)CC1C3 (stereo not drawn)	-4	0	1	1.3	-30	4
CNC(C(=O)c1ccccc1)C(OC(C)C)c1ccc(Cl)cc1 (stereo not drawn)	5	23	0.4	0.6	37	63*
Cc1c(C(=O)N2CCC3(CC2)OCCO3)sc2ncnc(N3CCN(c4ccccn4)CC3)c12	9	-13	0.4	0.1	87*	62*
CCN(c1ccc(C(O)(C(=O)OC)C(F)(F)F)cc1)S(=O)(=O)c1ccc(C)cc1 (stereo not drawn)	-2	35*	0.5	0.6	45	49
OC12Oc3ccccc3C=C1N1CCC2CC1 (stereo not drawn)	-11	6	0.9	1.1	-15	8
COc1cc(/C=C2\C(=O)NC(=O)N(c3ccccc3)C2=O)cc(OC)c1O	0	4	1.1	1.3	-32	-8
C=CCn1c(O)c(C(CC)=NCCC2=CCCCC2)c(=O)[nH]c1=O	4	38*	0.8	0.7	28	23
O=c1[nH]c(=O)n(CCc2ccc(F)cc2)c(O)c1C=NCCCn1ccnc1	-1	2	0.5	0.3	68*	47
CCOC(=O)C(O)(c1ccc(N(CC)S(=O)(=O)c2ccc(C)cc2)cc1)C(F)(F)F (stereo not drawn)	-13	1	0.6	0.3	69*	44
COc1ccc(S(=O)(=O)NC(CC(=O)N2CCC3(CC2)OCCO3)c2ccco2)cc1 (stereo not drawn)	-3	-3	0.2	0.5	51*	76*
O=C1NC(=O)C2(Cc3ccccc3N3CCOCC32)C(=O)N1c1ccccc1 (stereo not drawn)	-1	2	0.6	0.5	47	44
C#CCN1C(=O)C2(C(C#N)=C(N)OC(C)=C2C(=O)OCc2ccccc2)c2ccccc21 (stereo not drawn)	14	13	0.6	0.7	31	39
COc1ccc(Br)cc1CN1CCN(CCO)CC1	11	21	0.7	0.7	26	28
SMILES	PostGolgi yeast	PostGolgi ctrl	CYP2C19 act	CYP2C9 activ	CYP2C9 inhib	CYP2C19 inhib
CCOP(=S)(OCC)SCC(=O)NC(C(=O)O)C(C)C (stereo not drawn)	0	6	0.9	0.1	92*	7
C[C@H]1CCC[C@@H](O)CCC/C=C/c2cc(O)cc(O)c2C(=O)O1	-3	8	0.1	0.2	78*	89*
COc1ccc2c(c1)CC1(CN2C)C(=O)NC(=O)N(c2ccc(C)cc2)C1=O (stereo not drawn)	1	10	0.9	0.4	62*	14
Cc1cc(C)n(CCOC(=O)C2C(C=C(Cl)Cl)C2(C)C)n1 (stereo not drawn)	9	24	0.1	0.3	75*	92*
O=c1cccc2n1CC1CC2CN(C(c2cccc(F)c2)c2sc3ncnn3c2O)C1 (stereo not drawn)	5	0	1.2	1.2	-24	-18
ON1C2CCCCC2N(O)C1c1ccccc1F (stereo not drawn)	9	9	1.1	1.1	-5	-8
Cc1ccc(CS(=O)(=O)CCC(=O)N2CCC3(CC2)OCCO3)cc1	2	10	1.2	1.2	-17	-18
Cc1ccc2c(c1)N(CCC(=O)N1CCC3(CC1)OCCO3)C(=O)C(C)O2 (stereo not drawn)	-4	5	0.1	1.3	-30	89*
Cc1ccc(C2N(c3cc(C)on3)C(=O)C3CCCN32)cc1 (stereo not drawn)	1	-3	1.1	1	-3	-9
Nc1ccc(C2(c3ccc(N)cc3)CN3CCC2CC3)cc1	-9	8	1.1	1.1	-5	-14
Cc1ccc(OCC(=O)N2CCN(C)CC2)c(Br)c1	1	11	0.9	1.1	-13	10
O=c1[nH]c(=O)n(Cc2ccco2)c(O)c1C=NCc1cccs1	1	-5	1	1.1	-7	-4
CC1(C)CN=C(NCc2ccccc2Cl)S1	4	0	0.4	0.9	9	65*
CC(=NCCN1CCCCC1)c1c(O)[nH]c(=O)[nH]c1=O	15	6	0.8	0.9	9	22
Cc1nn(Cc2ccccc2)c(C)c1C(=O)OCC(=O)Nc1ccccc1SCC#N	19	8	0.1	0	96*	86*
O=C1NCCN2CCCC12 (stereo not drawn)	nt	8	1.1	1.1	-8	-10
COC(=O)C(O)(c1ccc(NC(=S)NC(=O)c2ccccc2)cc1)C(F)(F)F (stereo not drawn)	4	33*	0.9	0.5	50*	9
CC(C)(C)N1Cc2ccccc2C1=N	18	2	1	0.6	38	-4
C=CCN1C(=O)C2(C(C(=O)OCC)=C(N)Oc3ccccc32)c2c1c1ccccc1oc2=O (stereo not drawn)	11	0	0.8	0.5	53*	21
Nc1ccccc1C(=O)c1ccccc1	-8	4	0.8	1	4	24
CCCCn1c(=O)c(C(=O)NCc2ccncc2)c(O)c2ccccc21	-3	3	0.1	0	100*	92*
CCN(CC)CCOC(=O)c1ccc(N=Cc2c(O)[nH]c(=O)[nH]c2=O)cc1	4	-11	1.1	1.1	-12	-14
CCCCN1C(=O)NC(=O)/C(=C/c2cnc(SC)nc2)C1=O	-3	10	1	1	1	-1
COCCCn1c(N)c(C(=O)OCCOC)c2nc3ccccc3nc21	-11	6	0.6	0.5	50	37

Source: PubChem (several laboratories)
